BCLXL inh = blocks human Bcl-xL binding to Bim BH3 peptide. GST-Bcl-xL / FITC-Bim BH3 peptide fluorescence polarization. inhibition, % at 10.9 µM. 320,000 tested, 0.7% active;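 active = inhibition above the mean of all tested compounds plus 3 SD, cutoff set per campaign, cut at about 30% in these data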;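 note: 0% = DMSO wells and 100% = unlabeled Bim-BH3 peptide competitor; inhibitors lower millipolarization by displacing the labeled peptide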
GLD-1 TGE inh = GLD-1-TGE RNA interaction inhibition (C. elegans); Q17339; purified GLD-1 + fluorescein TGE RNA, fluorescence polarization; inhibition, % at 5.96 µM; 320,000 tested, 0.44% active;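 active = percent inhibition above a per-plate cutoff, the plate mean of test compounds plus 3 SD, cut at about 30% in these data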;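 note: 0% = DMSO wells with GLD-1 and probe and 100% = wells lacking GLD-1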
MCL1 BIM primary = disrupts human MCL1 binding to BIM-BH3 peptide; Q07820; GST-MCL1 / FITC-Bim-BH3 fluorescence polarization; inhibition, % at 10.9 µM; 320,000 tested, 0.68% active; AID 2057;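 active = inhibition above the mean inhibition of all tested compounds plus 3 SD, set per campaign, cut at about 40% in these data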;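 note: 0% = DMSO wells and 100% = unlabeled Bim-BH3 peptide control; higher means more loss of mP so more displacement of Bim peptide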
Target sequence (Q07820 whole entry, looked up): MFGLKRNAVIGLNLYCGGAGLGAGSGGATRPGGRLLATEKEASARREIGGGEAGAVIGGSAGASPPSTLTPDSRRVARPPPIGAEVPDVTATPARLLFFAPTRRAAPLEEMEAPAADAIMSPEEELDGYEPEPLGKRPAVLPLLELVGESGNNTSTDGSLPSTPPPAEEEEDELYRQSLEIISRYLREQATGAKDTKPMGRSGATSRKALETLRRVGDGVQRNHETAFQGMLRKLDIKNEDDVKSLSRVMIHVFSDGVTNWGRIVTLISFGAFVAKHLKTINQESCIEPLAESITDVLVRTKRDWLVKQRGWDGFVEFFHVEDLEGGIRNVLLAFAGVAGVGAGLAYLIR
EBV gp42 block = inhibitors of Epstein-Barr virus glycoprotein 42 | Fluorescence polarization binding assay, mP read-out | Q1HVG2 | AID 1085 | inhibition, % (tested at 21.74 µM) | 220,000 tested, 0.42% active; in the data active = inhibition above about 50%
Target sequence (Q1HVG2 whole entry, looked up): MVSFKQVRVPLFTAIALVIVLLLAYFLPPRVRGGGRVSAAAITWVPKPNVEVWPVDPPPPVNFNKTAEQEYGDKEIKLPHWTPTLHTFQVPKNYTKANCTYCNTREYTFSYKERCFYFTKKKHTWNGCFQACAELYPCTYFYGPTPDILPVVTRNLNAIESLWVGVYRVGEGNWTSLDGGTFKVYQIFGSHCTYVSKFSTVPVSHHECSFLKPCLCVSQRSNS
MEX-5 binding = C. elegans MEX-5 TCR-2 RNA binding activity. MEX-5/FITC-TCR2 RNA binding, fluorescence polarization; hits give low values. activity score (negative = inhibition of binding), % at 10 µM. 300,000 tested, 0.38% active. AID 1832;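 active = inhibition past about -25% in most replicates, and total fluorescence under double the plate's negative control median, limit read from the data; inconclusive = replicates evenly split on the limit, or fluorescence at least double controls; inactive = too little inhibition in most replicates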;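 note: 0% = DMSO and -100% = 5 µM competing unlabeled TCR2 RNA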
* hit, by the source's call; ? = inconclusive; · = not tested or not shown; + = active, no number. A selection: hits, their analogues and other compounds. The true share with any hit is near 1.3%.

SMILES	BCLXL inh	GLD-1 TGE inh	MCL1 BIM primary	EBV gp42 block	MEX-5 binding
Cc1cc(/C=C(/C#N)c2nc3ccccc3[nH]2)c(C)n1-c1ccccc1C(=O)O	10.3	-17.7	5.4	18.6	-3.1
C(=N\NC1=Nc2cccc3cccc1c23)/c1ccccc1	-2.1	32.5*	-20.0	147.7*	-10.8
Cc1cc(C)c(C)c(S(=O)(=O)NC(C)C(=O)O)c1C (centres undefined)	-0.9	-4.1	-2.2	-11.5	2.0
CCOc1ncccc1C(=O)OCC(=O)NCc1ccccc1	·	0.4	·	·	·
Cc1ccc(N=C2CSC(=O)N2)cc1	1.9	6.9	-3.8	-4.8	-1.8
O=C(C[n+]1cc(Br)cc2ccccc21)c1ccccc1	49.2*	-31.4	45.2*	·	1.3
CC(CN1CCC(n2nccc2NC(=O)c2ccccc2Cl)CC1)c1ccccc1 (centres undefined)	33.4*	6.3	33.2	·	-18.0
Cc1ccc(S(=O)(=O)NNC(=S)NC(=O)c2ccc([N+](=O)[O-])cc2)cc1	14.6	0.5	17.0	-6.5	-30.7*
Cc1ccc(C2=N/C(=C\c3c(C)nn(-c4ccccc4)c3N3CCCC3)C(=O)O2)cc1	-4.4	-1.5	1.4	93.4*	-9.3
Cc1cc(C)n2c(SC/C(O)=C(\C#N)c3nc4ccccc4[nH]3)nnc2n1	8.3	1.7	27.3	66.8*	-5.9
O=C(NCCCN1CCOCC1)c1cccs1	-0.4	-2.5	-5.5	-27.2	·
CCOc1ccc(/C=C/C2=Cc3c(sc(NC(=O)CSc4n[nH]c(N)n4)c3C#N)C(C)(C)C2)cc1	-13.8	31.5*	-54.8	4.5	1.2
COC(=O)N/N=C/c1cn(CCOc2cccc(OC)c2)c2ccccc12	-2.1	-1.9	-11.3	·	-0.9
CCN(CC(=O)Nc1c(F)cccc1F)C(=O)c1nc2nccc(C)n2n1	10.7	7.1	7.2	·	·
Cc1nnc(NC(=O)CSc2nnc(-c3ccco3)n2C(C)C)s1	-3.1	3.0	4.1	·	0.8
O=C(NNC(=O)c1cc(-c2ccco2)nc2ccccc12)c1ccccc1	35.2*	28.4	39.1	-7.7	2.0
COc1ccccc1C(=O)C1CCCN(C(=O)c2cccnc2SC)C1 (centres undefined)	-1.2	3.5	-0.8	-11.9	-40.6*
COCCn1c(C)cc(/C=C2/NC(=O)N(c3cccc(Cl)c3)C2=O)c1C	15.5	2.0	8.3	-13.4	0.6
COc1ccc(Cn2nnnc2CN(Cc2cc3ccc(C)cc3[nH]c2=O)C2CCCC2)cc1	-0.4	1.5	0.3	-1.3	-1.3
COC(=O)CCC(=O)OC1(C)C(=O)C2=CN(CCCOC(C)C)C(c3ccc(OC)cc3)=CC2=C(Br)C1=O (centres undefined)	41.6*	26.5	44.5*	35.4	?
C[n+]1cccc(C2C(C#N)=C(N)Oc3c2ccc2ccccc32)c1 (centres undefined)	38.8*	5.0	30.2	14.9	-9.2
Cc1ccc(-c2nc3ccccc3nc2-c2ccccc2)cc1	-3.5	7.0	-5.1	·	0.6
COc1cc(N)ccc1C(=O)O	3.8	1.0	0.8	-11.3	-1.7
COc1ccc(-c2[nH]ncc2/C=N\NC(=O)c2ccc(Br)o2)cc1OC	-0.5	-2.5	-9.5	·	1.2
O=C(O)c1ccc2c(c1)NC(=O)C(N1CCCC1)S2 (centres undefined)	31.8*	25.7	40.6*	32.7	-12.4
SMILES	BCLXL inh	GLD-1 TGE inh	MCL1 BIM primary	EBV gp42 block	MEX-5 binding
CCN(CC)S(=O)(=O)c1cc(NC(=O)CSCc2c(C)noc2C)ccc1C	·	-0.4	·	·	·
CCc1ccc(OC(C)c2nnc(SCC(=O)Nc3ncccc3C)n2C)cc1 (centres undefined)	-5.0	1.5	-7.0	-7.1	-0.7
CC(C)Oc1ccc(NC(=O)CCC(=O)O)cc1	2.5	2.2	3.7	78.3*	0.9
O=C(O)CCCCCN1C(=O)C(O)=C(C(=O)/C=C/c2ccccc2)C1c1ccccc1[N+](=O)[O-] (centres undefined)	10.5	-2.4	3.5	-14.1	-40.0*
Cn1nc(NC(=O)CC(C)(C)CC(=O)O)c2ccccc21	6.3	5.1	5.5	-4.7	-0.7
CC1=C/C(=C\c2ccc(Br)o2)C(=O)O1	2.1	3.1	7.4	51.0*	-3.7
COc1ccc(OC)c(/C=C2\SC(=S)N(Cc3cccnc3)C2=O)c1	-22.6	-16.1	-45.8	142.4*	-7.7
CCOC(=O)C1=C(C)S/C(=C\N(C)C)C1=O	2.3	9.0	13.7	-21.7	1.0
COc1ccc(-c2nc3n(c2C)Cc2ccccc2-3)cc1	46.4*	3.7	41.5*	5.0	-2.0
O=C(/C=C/c1ccc(O)c(O)c1)OC(Cc1ccc(O)c(O)c1)C(=O)O (centres undefined)	20.2	2.0	27.7	·	-53.3*
Cc1cc(/C=C(/C#N)c2nc3ccccc3[nH]2)c(C)n1-c1cc(C(=O)O)cc(C(=O)O)c1	·	·	·	129.0*	-14.6
O=C1C(Cl)=C(Nc2ccc3cn[nH]c3c2)C(=O)c2ccccc21	32.8*	1.1	32.5	-22.5	-5.2
Oc1cc2c(cc1O)C1c3ccc(O)c(O)c3OCC1(O)C2 (centres undefined)	34.2*	34.9*	77.5*	-14.0	·
Cc1ccc(C)c(S(=O)(=O)N2CCN(C(=O)[C@H](Cc3ccccc3)NC(=O)c3ccco3)CC2)c1	·	-2.8	·	·	·
COc1ccccc1NC(=S)NNC(=O)c1cc(C)n(C)n1	-0.4	2.9	3.8	-20.1	-25.8*
Fc1ccc(CSc2ccc3nnc(-c4cccnc4)n3n2)cc1	-3.7	7.1	0.9	-3.2	-0.1
Cc1ccc(Cn2ncc3c(NN)ncnc32)cc1	·	·	·	·	-0.4
COc1ccc(Cl)cc1NC(=S)Nc1ccccc1C	7.2	-2.7	8.1	-17.5	-0.1
O=C(C1=NN(c2ccccc2)C2C(=O)N(c3ccc(Cl)cc3)C(=O)C12)c1ccccc1 (centres undefined)	45.8*	23.1	39.2	67.1*	·
CCNC(=S)N=Nc1c(O)[nH]c2ccc([N+](=O)[O-])cc12	24.4	-1.1	5.2	7.3	-4.9
COC(=O)CCC(=O)OC1(C)C(=O)C2=CN(Cc3ccccc3)C(c3ccc(OC)cc3)=CC2=C(Br)C1=O (centres undefined)	30.0	16.8	38.4	·	-19.6
CCn1c(SCC(=O)N/N=C/c2ccccc2OCC(=O)O)nnc1-c1ccc(C)cc1	-6.2	-0.7	-4.2	-5.5	2.5
Cc1cc(NC(=O)CSc2nnc(C3CC3)n2N)c([N+](=O)[O-])cc1C	-3.8	3.4	1.5	-13.0	0.5
O=C(c1ccco1)[C@@H]1[C@@H]2C(=O)N(c3ccc(F)cc3)C(=O)[C@@H]2C2c3ccccc3C=CN21 (some centres undefined)	77.6*	68.7*	81.7*	53.6*	-13.3
COc1ccc(/C=C2\CCCc3c2nc2ccccc2c3C(=O)OCC(=O)c2c(N)n(C)c(=O)n(C)c2=O)cc1	41.1*	100.9*	39.2	1.6	-0.5
CCOC(=O)C1=C(C)N=c2s/c(=C\c3cccn3C)c(=O)n2C1c1cccc(OC)c1OC (centres undefined)	-12.4	-19.7	-17.2	47.1	-40.1*
COc1ccc(-c2nc(N)nc(C)c2Oc2ccccc2Br)c(O)c1	42.0*	17.0	38.9	18.5	·
Cc1cccc(-c2nc(C#N)c(N3CCC(C)CC3)o2)c1	·	·	·	·	0.1
